Reference: the supplement of paper PMC4840960

System: E18 rat cortical neuron-glia co-culture
Assay: myelination (MBP fiber length per Olig2+ nucleus), % of 1 µM DAPT response (DMSO = 0) (% of DAPT); higher = more myelination, active = 50 or more
Details: 5 µM; treatment time: 8 days (DIV5-DIV13)
Method in brief: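 Rat cortical co-cultures from E18 tissue were dissociated with papain and plated at 20,000 cells/well on 96-well plates coated with poly-d-lysine/laminin. From DIV5 to DIV13, library compounds were added at 1 or 5 µM in myelination medium. After fixation in 4 % paraformaldehyde, cultures were immunostained for MBP and Olig2 and counterstained with DAPI, and four 10X fields were analysed in each of duplicate wells. The myelination value is the length of continuous straight MBP fibers per Olig2+ nucleus, normalised so that 0.1 % DMSO is 0 and a 1 µM positive control is 100.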

myelination, inactive:
COc1ccc2cc(CCC(C)=O)ccc2c1 [Nabumetone] 6.9
COC(=O)C1=C(C)NC(C)=C(C(=O)OC)C1c1ccccc1[N+](=O)[O-] [Nifedipine] 10
C[C@H]1C[C@@H]2[C@H]([C@@H](O)C[C@@]3(C)[C@H]2CC[C@]3(O)C(=O)CO)[C@@]2(C)C=CC(=O)C=C12 [Methylprednisolone] 2.01
Clc1ccc2nsnc2c1NC1=NCCN1 [Tizanidine] -54.3
CCCc1cc(=O)[nH]c(=S)[nH]1 [Propylthiouracil] -11.9
Cc1cn([C@H]2C=C[C@@H](CO)O2)c(=O)[nH]c1=O [Stavudine] -8.63
CC1(C)O[C@@H]2C[C@H]3[C@@H]4C[C@H](F)C5=CC(=O)C=C[C@]5(C)[C@@]4(F)[C@@H](O)C[C@]3(C)[C@]2(C(=O)CO)O1 [Fluocinolone Acetonide] 6.47
NC1CCN(c2nc3c(cc2F)c(=O)c(C(=O)O)cn3-c2ccc(F)cc2F)C1 (stereo unspecified) [Tosufloxacin] -14.4
CCN1CCC[C@H]1CNC(=O)c1c(O)c(Cl)cc(Cl)c1OC [Raclopride] -30.6
CCOc1ccc2ccccc2c1C(=O)N[C@@H]1C(=O)N2[C@@H]1SC(C)(C)[C@@H]2C(=O)O [Nafcillin] -9.33
COc1c(N2CCNC(C)C2)c(F)cc2c(=O)c(C(=O)O)cn(C3CC3)c12 (stereo unspecified) [Gatifloxacin] -14.2
